S-ASM inh – blocks human secretory acid sphingomyelinase; P17405; placental ASM, HMU-PC fluorogenic substrate, 60 min; Potency, µM (titrated, usually from 57.5 µM), for the others: at the highest dose activity change, negative = inhibition, hits mostly inhibitors; 0.006% of 340,000 active; AID 504937; further: potency means the concentration at half of the fitted maximal effect
Target sequence (P17405 47-631 limits assumed): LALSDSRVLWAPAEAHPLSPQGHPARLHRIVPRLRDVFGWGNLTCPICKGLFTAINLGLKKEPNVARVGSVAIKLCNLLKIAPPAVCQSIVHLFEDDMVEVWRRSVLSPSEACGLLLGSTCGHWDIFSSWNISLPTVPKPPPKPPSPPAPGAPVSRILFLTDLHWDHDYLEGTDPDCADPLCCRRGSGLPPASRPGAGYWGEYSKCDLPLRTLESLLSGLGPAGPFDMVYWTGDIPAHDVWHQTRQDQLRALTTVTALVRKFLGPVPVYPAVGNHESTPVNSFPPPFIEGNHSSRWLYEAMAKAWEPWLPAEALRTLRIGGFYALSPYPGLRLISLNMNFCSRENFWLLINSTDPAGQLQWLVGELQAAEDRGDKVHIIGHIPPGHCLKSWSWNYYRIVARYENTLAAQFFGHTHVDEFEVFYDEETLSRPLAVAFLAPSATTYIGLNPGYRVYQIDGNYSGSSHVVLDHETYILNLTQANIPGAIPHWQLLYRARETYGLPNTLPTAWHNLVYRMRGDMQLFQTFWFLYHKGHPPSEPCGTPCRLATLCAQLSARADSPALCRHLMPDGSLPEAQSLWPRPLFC
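Human placenta-derived ASM preincubated with compound 10 min at room temperature, then reacted with 9 uM (final) fluorogenic HMU-PC substrate for 60 min at 37 C. Stop solution raises pH to 10; fluorescence read at Ex 386/Em 447 nm.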
HepG2 viability – kills HepG2 cells in TGF-b inhibitor counter-screen; HepG2 CAGA-GFP viability, ATP luminescence, 18 h; Potency, µM (titrated, usually from 46.1 µM), inactives show at the top dose activity change, negative = cytotoxicity, hits mostly cytotoxic; 0.76% of 410,000 active; further: potency means the concentration at half of the fitted maximal effect
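CellTiter-Glo luminescence gave cytotoxicity after 18 hours at 37 degrees C. The cells were HepG2 CAGA-GFP in 1% FBS DMEM, stimulated with 500 pg/mL TGF-beta after compound addition. %Activity was normalised to no-cell wells (complete cell-killing) and DMSO (no toxicity), and curves were fitted and classified.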
TDP1 cell CPT – growth inhibition of DT40 Tdp1-/-;hTDP1 cells with camptothecin (screen for TDP1 inhibitors); AID 686979; chicken DT40 Tdp1-/-;hTDP1 cells + 20 nM CPT, ATP luminescence, 48 h; Potency, µM (top dose mostly 46.2 µM), inactives show at the top dose activity change, negative = growth inhibition, actives largely listed as inhibitors; 12% of 420,000 active; further: potency means the concentration at half of the fitted maximal effect; on the % scale 0 is the no-effect control and ±100 the full control effect; nearly all actives have a fitted effect of over 55% in size
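Cell growth measured by CellTiter-Glo luminescence after a minimum 48 h, 37 C compound exposure with 20 nM CPT in Tdp1-knockout DT40 cells stably expressing hTDP1, seeded 400/well; qHTS titration format.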
TGFb inhibitor – TGF-b pathway inhibition. HepG2 CAGA-GFP TGF-b/SMAD3 reporter, GFP fluorescence, 18 h; TGF-beta stimulated, 500 pg/mL final. AID 588855. 1.2% of 410,000 active. Potency, µM (series often up to 46.1 µM), for inactives: top-dose activity, negative = inhibition, hits mostly inhibitors; further: potency means the concentration at half of the fitted maximal effect; on the % scale 0 is the no-effect control and ±100 the full control effect; nearly all actives have a fitted effect of over 65% in size
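Read-out: total well GFP (ex488/em500-530) summed from mean per-cell fluorescence. Cells: HEPG2 CAGA-GFP, 1% FBS DMEM, 18 h at 37 degrees C with 500 pg/mL final TGF-beta. Unstimulated wells served as the full-inhibition control; stimulated DMSO wells = 0%.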
IL1B secr inh – inhibitors of inflammasome signaling (IL-1 beta secretion). AID 743279. 4.7% of 360,000 active. activity change, % at 57.5 µM. THP-1 LPS/ATP IL-1B secretion, AlphaLISA, 16 h; stronger effect = lower value; in the data active means activity change below about -50%; inconclusive means mostly about -30% to -49%; further: on the % scale 0 is the no-effect control and ±100 the full control effect
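THP-1 cells pretreated 1 hr with compounds (up to 57.5 uM final), then stimulated with LPS (250 ng/mL final) plus ATP (1.25 mM final); secreted IL-1B measured by AlphaLISA after 16 hr, decreased signal indicating inhibition.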
DT40 TDP1 no CPT – qHTS for Inhibitors of human tyrosyl-DNA phosphodiesterase 1 (TDP1): qHTS in cells in absence of CPT; DT40 Tdp1-/- hTDP1 cells, no CPT, ATP luminescence, 48 h; Potency, µM (titrated, usually from 46.2 µM), without a hit: at the top dose activity change, negative = growth inhibition, usual class: inhibitors; 15% of 420,000 active; further: potency means the concentration at half of the fitted maximal effect; on the % scale 0 is the no-effect control and ±100 the full control effect; nearly all actives have a fitted effect of over 55% in size
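DT40 Tdp1-/-;hTDP1 cells, no CPT (DMSO vehicle only), 400 cells/well; compounds pin-transferred; ≥48 hr, 37 °C; CellTiter-Glo 30 min RT dark, luminescence read.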
* hit, by the source's call; ! = not active in a repeat. Only some compounds are listed: those with a hit (about 19% of all), similar ones and a draw of the others. Unless noted, the call rests on the fitted dose curve; in most records, active means well fitted curve in the direction sought with a large enough effect; inconclusive means small, poorly fitted or top-dose-only effect, or another doubt; inactive means no such curve, though single readings can be large; an effect the other way counts as inactive or inconclusive.

How did CCOC(=O)c1ccc(NC(=O)CSc2nc3c(c(=O)n2-c2ccccc2OC)SCC3)cc1 do in these assays?
S-ASM inh: -1.9%; HepG2 viability: -29.3%; TDP1 cell CPT: inconclusive; TGFb inhibitor: -21.5%; IL1B secr inh: 1.7; DT40 TDP1 no CPT: 11.6µM*

How did CC(=O)C1=NN(c2ccccc2)C(c2ccc3c(c2)OCO3)N1c1ccccc1 (stereo not given) do in these assays?
S-ASM inh: 162.1%; HepG2 viability: -24.3%; TDP1 cell CPT: inconclusive; TGFb inhibitor: -3.5%; IL1B secr inh: 28.4; DT40 TDP1 no CPT: inconclusive

Results for Cc1ccc(C)c(N2CCN(CCCNC(=O)Cn3ncc4c5ccccc5n(C)c4c3=O)CC2)c1 ?
HepG2 viability: 13.8%; TDP1 cell CPT: 14.6µM*; TGFb inhibitor: 13.5%; DT40 TDP1 no CPT: 10.3µM*

How did Cc1ccc(-c2nnc3c4ccccc4c(-c4ccccc4)nn23)cc1 do in these assays?
HepG2 viability: -9.0%; TDP1 cell CPT: 1.8%; TGFb inhibitor: -2.6%; DT40 TDP1 no CPT: -15.3%

What do the screens show for `CCc1ccccc1NC(=O)Cn1nc(C(F)(F)F)c2c1CCC2`?
S-ASM inh: 2.6%; HepG2 viability: -29.1%; TDP1 cell CPT: 7.6%; TGFb inhibitor: 17.3%; IL1B secr inh: -16.1; DT40 TDP1 no CPT: inconclusive

What do the screens show for `O=C(Nc1ccc(-n2cccc2)cc1)C1CC1`?
S-ASM inh: 6.0%; HepG2 viability: -13.6%; TDP1 cell CPT: 9.2µM*; TGFb inhibitor: 1.1%; IL1B secr inh: 0.0; DT40 TDP1 no CPT: 9.2µM*

Results for COc1ccc(C)cc1-n1nnc(S(=O)(=O)c2ccc(C)cc2)c1C ?
HepG2 viability: -14.0%; TDP1 cell CPT: inconclusive; TGFb inhibitor: -2.8%; DT40 TDP1 no CPT: inconclusive

What do the screens show for `COc1ccc(CN2CCC(C(=O)NC(c3ccc4c(c3)OCO4)c3ccccn3)CC2)cc1` (stereo not given)?
HepG2 viability: -18.8%; TDP1 cell CPT: 3.7%; TGFb inhibitor: -7.8%; IL1B secr inh: -2.4; DT40 TDP1 no CPT: -15.8%

How did O=C(NC1CCCC1)C(c1ccncc1)N(Cc1ccco1)C(=O)c1ccc(-c2ccccc2)[nH]1 (stereo not given) do in these assays?
S-ASM inh: -7.9%; HepG2 viability: -2.8%; TDP1 cell CPT: 23.1µM*; TGFb inhibitor: inconclusive; IL1B secr inh: -104.9*; DT40 TDP1 no CPT: 16.4µM*

How did COc1ccc(NC(=O)c2c(-c3ccc(C)cc3)nnc3ccccc23)c(OC)c1 do in these assays?
HepG2 viability: -13.9%; TDP1 cell CPT: 18.4µM*; TGFb inhibitor: 0.0%; DT40 TDP1 no CPT: 16.4µM*

How did Cc1ccc(-n2ncc3c2CC(C)(C)CC3NC(=O)CCn2cncn2)cc1 (stereo not given) do in these assays?
S-ASM inh: -3.1%; HepG2 viability: -7.6%; TDP1 cell CPT: 3.5%; TGFb inhibitor: 2.4%; IL1B secr inh: 4.8; DT40 TDP1 no CPT: -1.3%

Results for CC(=O)c1cc(NC(=O)c2ccc(C)cc2)c(=O)oc1C ?
S-ASM inh: -0.7%; HepG2 viability: -17.4%; TDP1 cell CPT: 23.1µM*; TGFb inhibitor: inconclusive; IL1B secr inh: -106.1*; DT40 TDP1 no CPT: inconclusive

Results for Cc1onc(-c2ccccc2)c1C(=O)OCC(=O)Nc1cccc(Cl)c1 ?
S-ASM inh: -13.2%; HepG2 viability: -27.4%; TDP1 cell CPT: inconclusive; TGFb inhibitor: inconclusive; IL1B secr inh: -6.3; DT40 TDP1 no CPT: inconclusive

What do the screens show for `CC(=O)/C(=N/Nc1ccccc1C)N1CCOCC1`?
S-ASM inh: -3.4%; HepG2 viability: -8.1%; TDP1 cell CPT: 8.2µM*; TGFb inhibitor: -5.0%; IL1B secr inh: 14.0; DT40 TDP1 no CPT: 20.6µM*

How did CCn1c(SC)nnc1C1CCCN(CC(=O)Nc2ccccc2N2CCOCC2)C1 (stereo not given) do in these assays?
S-ASM inh: 4.3%; HepG2 viability: -30.5%; TDP1 cell CPT: 0.7%; TGFb inhibitor: -23.3%; IL1B secr inh: -6.2; DT40 TDP1 no CPT: -13.6%

How did COc1ccc(C(=O)Cn2nnc(-c3ccccc3NC(=O)C3CCCCC3)n2)cc1 do in these assays?
S-ASM inh: -4.3%; HepG2 viability: -4.6%; TDP1 cell CPT: 23.1µM*; TGFb inhibitor: -6.8%; IL1B secr inh: 18.8; DT40 TDP1 no CPT: inconclusive

What do the screens show for `CCn1ccc2c(OCC(=O)Nc3ccccc3C)cccc2c1=O`?
HepG2 viability: -1.1%; TDP1 cell CPT: 14.6µM*; TGFb inhibitor: inconclusive; DT40 TDP1 no CPT: 11.6µM*

Results for O=S(=O)(c1ccc(Cl)cc1)N1CCN(Cc2ccc(O)c3ncccc23)CC1 ?
S-ASM inh: -1.8%; HepG2 viability: -0.7%; TDP1 cell CPT: 6.51µM*; TGFb inhibitor: inconclusive; IL1B secr inh: 37.6; DT40 TDP1 no CPT: 5.8µM*

What do the screens show for `COc1ccc(/C=C(\C#N)C(=O)NCc2ccccc2)cc1`?
S-ASM inh: 24.8%; HepG2 viability: -8.0%; TDP1 cell CPT: -1.0%; TGFb inhibitor: 16.6%; IL1B secr inh: -19.6; DT40 TDP1 no CPT: 5.4%

How did Cc1nn(Cc2ccccc2)c(=O)c2nn(-c3ccc(Cl)cc3)c(C)c12 do in these assays?
S-ASM inh: 1.1%; HepG2 viability: 11.8%; TDP1 cell CPT: inconclusive; TGFb inhibitor: -18.6%; IL1B secr inh: -70.2*; DT40 TDP1 no CPT: 20.6µM*

What do the screens show for `CC(C)(C)CNC(=O)C1(C)CCN1C(=O)Cc1ccc(C(C)(C)C)cc1` (stereo not given)?
HepG2 viability: -10.5%; TDP1 cell CPT: inconclusive; TGFb inhibitor: -9.8%; IL1B secr inh: -1.5; DT40 TDP1 no CPT: inconclusive

How did CCOC(=O)NC(=O)c1cn(-c2ccc(OC)cc2)c(=O)[nH]c1=O do in these assays?
S-ASM inh: -0.7%; HepG2 viability: 3.1%; TDP1 cell CPT: -1.3%; TGFb inhibitor: 3.0%; IL1B secr inh: 0.8; DT40 TDP1 no CPT: 4.0%

How did C/C(=N\NC(=O)c1cc(-c2cccc(OC(C)C)c2)nc2ccccc12)c1cccnc1 do in these assays?
S-ASM inh: -4.5%; HepG2 viability: -28.8%; TDP1 cell CPT: 10.3µM*; TGFb inhibitor: 0.6%; IL1B secr inh: -2.8; DT40 TDP1 no CPT: inconclusive

Results for COc1cccc(Cc2nc3ccccc3nc2SCC(=O)Nc2cccc(C)c2)c1 ?
HepG2 viability: -9.3%; TDP1 cell CPT: inconclusive; TGFb inhibitor: -2.8%; DT40 TDP1 no CPT: inconclusive

Results for O=C(NCc1ccccc1)C(=O)NCC1COc2ccccc2O1 (stereo not given) ?
S-ASM inh: -2.9%; HepG2 viability: 6.0%; TDP1 cell CPT: 2.91µM*; TGFb inhibitor: -2.7%; IL1B secr inh: 64.1; DT40 TDP1 no CPT: 2.59µM*

Results for COc1ccc(-c2cc(C(=O)N/N=C/c3cccnc3)c3cc(C)cc(C)c3n2)cc1 ?
S-ASM inh: 354.6%; HepG2 viability: 53.3%; TDP1 cell CPT: 18.4µM*; TGFb inhibitor: 1.1%; IL1B secr inh: inactive; DT40 TDP1 no CPT: 8.2µM*

Results for CCCC(=O)NC(=S)N1CCN(c2ccc([N+](=O)[O-])cc2)CC1 ?
S-ASM inh: -3.8%; HepG2 viability: -26.7%; TDP1 cell CPT: -14.7%; TGFb inhibitor: 2.7%; IL1B secr inh: 11.0; DT40 TDP1 no CPT: -21.6%

What do the screens show for `Cc1ccc(/C=C/c2nc3ccccc3c(=O)n2CCc2ccccc2)cc1`?
S-ASM inh: -9.5%; HepG2 viability: 3.8%; TDP1 cell CPT: inconclusive; TGFb inhibitor: -7.4%; IL1B secr inh: -19.7; DT40 TDP1 no CPT: 16.4µM*

From PubChem BioAssay
